Assay [1] addresses Thyrotropin receptor (Homo sapiens) (UniProt P16473). The assay is described as follows: qHTS assay to identify small molecule agonists of the thyroid stimulating hormone receptor (TSHR) signaling pathway (AID 1224843; calls by dose curve; note: nearly all actives have a fitted effect of over 45% in size). The method, boiled down:
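HEK293/TSHR, 800 cells/well; cpd 30 min RT; add cAMP-d2 + anti-cAMP-cryptate, 1 h RT; fluorescence read on plate reader. 15-pt titration, n=3.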

Assay [2] in a line: qHTS assay to identify small molecule agonists of the hypoxia (HIF-1) signaling pathway - cell viability counter screen (AID 1224844; calls by dose curve; note: nearly all actives have a fitted effect of over 50% in size). Summed up:
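HRE-bla ME-180; 0.5% dFBS; cpd 17 h, 37C, 5% CO2; CellTiter-Glo lum., 30 min RT, post-FRET read, same wells.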

Assay [3] in a line: qHTS assay to identify small molecule agonists of the hypoxia (HIF-1) signaling pathway (AID 1224846; active = well fitted activation curve with a large enough effect in the signal ratio in the repeat runs, not every such curve was filed as active; the % refers to the signal ratio). Summed up:
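Reporter induction in HRE-bla ME-180 cells is taken as agonism: cells sit 5 hrs after plating, receive compounds or DMSO only, incubate 17 hrs at 37C under 5% CO2, and are loaded with CCF4-AM for beta-lactamase FRET measurement.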

A short description of assay [4]: qHTS assay to identify small molecule agonists of H2AX - cell viability counter screen (AID 1224847; calls by dose curve; note: nearly all actives have a fitted effect of over 30% in size; note: potency is the fitted concentration of half-maximal effect). Summed up:
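Read-out: CellTiter-Glo luminescence, 30 min RT. Cells: wild-type CHO-K1, 1000/well, 10% FBS, plated overnight at 37C. Treatment: 15 concentrations, 3 hr, 37C, 0.76% DMSO.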
A general note: Quantitative high-throughput screening tests each substance at several concentrations.

Assay [5] is described as follows: qHTS assay to identify small molecule antagonists of the estrogen related receptor (ERR) signaling pathway from Tox21 library (AID 1224848). Note: nearly all actives have a fitted effect of over 50% in size. Note: potency is the fitted concentration of half-maximal effect. The method, boiled down: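 Compounds dissolved in DMSO are pin-transferred onto ERR reporter cells (2,000 per well) that have settled for 6 h at 37 C. Plates then incubate 18 h at 37 C before ONE-Glo luciferase reagent and a luminescence read 30 min later.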

Assay [6] is described as follows: qHTS assay to identify small molecule agonists of the estrogen related receptor (ERR) signaling pathway from Tox21 library (AID 1224849; calls by dose curve; note: nearly all actives have a fitted effect of over 15% in size). The following applies: ERR reporter cell line, ONE-Glo luciferase, 18 h; at 92.4 µM (top of the series) unless noted. Summed up: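 Tox21 compounds tested for ERR agonism in an NTP reporter cell line: 18 h treatment at 37 C, then ONE-Glo luminescence.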

Assay [7] is described as follows: qHTS RealTime-Glo MT Cell Viability Assay in HEK293 cells - 32 hour (AID 1224868). Note: nearly all actives have a fitted effect of over 50% in size. Note: potency is the fitted concentration of half-maximal effect. The method, boiled down:
(§1)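 Cells + reagent dispensed (600 cells/well, HEK293) → 5 h at 37 C/5% CO2 → 23 nL compound in DMSO pinned → 40 h at 37 C → luminescence read at 0, 8, 16, 24, 32, 40 h.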

A short description of assay [8]: A CellTox Green Cytotoxicity Assay to monitor cytotoxicity in HEK293 cells - 0 hour (AID 1224869). Note: nearly all actives have a fitted effect of over 50% in size. Summed up:
(§2)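 Tox21 screen in HEK293: membrane-impermeant cyanine dye fluoresces on binding dead-cell DNA; compound pinned 5 h post-seeding, plates held at 37 C, signal read repeatedly through 40 h.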

Assay [9] is described as follows: qHTS RealTime-Glo MT Cell Viability Assay in HepG2 cells - 40 hour (AID 1224870). Note: nearly all actives have a fitted effect of over 50% in size. Summed up:
(§3)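 HepG2 cells (600/well) mixed with RealTime-Glo MT reagent, settled 5 h at 37 C/5% CO2 before compound addition. Nonlytic NanoLuc luminescence from viable-cell prosubstrate reduction read repeatedly during 40 h treatment at 37 C.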

A short description of assay [10]: A CellTox Green Cytotoxicity Assay to monitor cytotoxicity in HEK293 cells - 40 hour (AID 1224871). Note: nearly all actives have a fitted effect of over 45% in size. Summed up:
as §2

Assay [11] in a line: qHTS RealTime-Glo MT Cell Viability Assay in HEK293 cells - 16 hour (AID 1224872). Note: nearly all actives have a fitted effect of over 50% in size. Note: potency is the fitted concentration of half-maximal effect. The method, boiled down:
as §1

A short description of assay [12]: qHTS RealTime-Glo MT Cell Viability Assay in HEK293 cells - 40 hour (AID 1224874). Note: nearly all actives have a fitted effect of over 50% in size. Note: potency is the fitted concentration of half-maximal effect. To be noted: RealTime-Glo luminescence; max response: hits give low values. Summed up:
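HEK293 + NanoLuc + prosubstrate, 600 cells/well; 5 h, 37 C/5% CO2; compound 23 nL in DMSO by pintool; 37 C; luminescence read at 0, 8, 16, 24, 32 and 40 h time points.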

Assay [13] in a line: A CellTox Green Cytotoxicity Assay to monitor cytotoxicity in HEK293 cells - 24 hour (AID 1224875). Note: nearly all actives have a fitted effect of over 45% in size. The method, boiled down: as §2
A short description of assay [14]: A CellTox Green Cytotoxicity Assay to monitor cytotoxicity in HepG2 cells - 16 hour (AID 1224876). Note: nearly all actives have a fitted effect of over 45% in size. The method, boiled down: (§4)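 Measurements at 0, 8, 16, 24, 32 and 40 h of treatment captured CellTox Green fluorescence in HepG2 cells that had been co-plated with reagent and preincubated 5 h at 37 C/5% CO2.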
Assay [15] is described as follows: A CellTox Green Cytotoxicity Assay to monitor cytotoxicity in HepG2 cells - 24 hour (AID 1224878). Note: nearly all actives have a fitted effect of over 45% in size. The method, boiled down:
as §4

Assay [16] is described as follows: A CellTox Green Cytotoxicity Assay to monitor cytotoxicity in HepG2 cells - 40 hour (AID 1224879). Note: nearly all actives have a fitted effect of over 40% in size. The method, boiled down: as §4
A short description of assay [17]: qHTS assay to identify small molecule agonists of H2AX (AID 1224845; active = well fitted activation curve with a large enough effect in the signal ratio in the repeat runs, not every such curve was filed as active; the % refers to the signal ratio). Summed up:
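Wild-type CHO-K1 cells, plated overnight, exposed 3hr at 37C to 15 concentrations (0.76% DMSO final). Lysed, then HTRF anti-pH2AX (S139) cryptate and anti-H2AX-d2 antibodies, 24 hr room temperature; 665/620 nm emission read.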

Assay [18] in a line: qHTS RealTime-Glo MT Cell Viability Assay in HepG2 cells - 24 hour (AID 1224867). Note: nearly all actives have a fitted effect of over 50% in size. The method, boiled down:
(§5)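 Real-time, nonlytic viability: 600 HepG2 cells/well mixed with NanoLuc enzyme plus prosubstrate; 5 h settle, compound (DMSO) added by pintool; luminescence monitored over 40 h at 37 C.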

A short description of assay [19]: qHTS RealTime-Glo MT Cell Viability Assay in HepG2 cells - 8 hour (AID 1224873). Note: nearly all actives have a fitted effect of over 55% in size. Summed up:
as §3

Assay [20] in a line: qHTS RealTime-Glo MT Cell Viability Assay in HepG2 cells - 32 hour (AID 1224877). Note: nearly all actives have a fitted effect of over 55% in size. The method, boiled down: as §5

The results in this text go back to PubChem BioAssay (Tox21).

Unmarked numbers belong to inactive results. Records with an inconclusive call do not appear. Active and inactive are the calls of the source. Unless noted, calls come from the whole dose curve; as a rule, active = well fitted curve in the direction sought with a large enough effect in the repeat runs; inconclusive = weak or mixed curves; inactive = no such curve, though single readings can be large; an effect the other way counts as inactive or inconclusive.
% is set by controls: 0 for no effect and ±100 for the full control effect.

Chain of Thyrotropin receptor (Homo sapiens) (P16473 whole entry, looked up): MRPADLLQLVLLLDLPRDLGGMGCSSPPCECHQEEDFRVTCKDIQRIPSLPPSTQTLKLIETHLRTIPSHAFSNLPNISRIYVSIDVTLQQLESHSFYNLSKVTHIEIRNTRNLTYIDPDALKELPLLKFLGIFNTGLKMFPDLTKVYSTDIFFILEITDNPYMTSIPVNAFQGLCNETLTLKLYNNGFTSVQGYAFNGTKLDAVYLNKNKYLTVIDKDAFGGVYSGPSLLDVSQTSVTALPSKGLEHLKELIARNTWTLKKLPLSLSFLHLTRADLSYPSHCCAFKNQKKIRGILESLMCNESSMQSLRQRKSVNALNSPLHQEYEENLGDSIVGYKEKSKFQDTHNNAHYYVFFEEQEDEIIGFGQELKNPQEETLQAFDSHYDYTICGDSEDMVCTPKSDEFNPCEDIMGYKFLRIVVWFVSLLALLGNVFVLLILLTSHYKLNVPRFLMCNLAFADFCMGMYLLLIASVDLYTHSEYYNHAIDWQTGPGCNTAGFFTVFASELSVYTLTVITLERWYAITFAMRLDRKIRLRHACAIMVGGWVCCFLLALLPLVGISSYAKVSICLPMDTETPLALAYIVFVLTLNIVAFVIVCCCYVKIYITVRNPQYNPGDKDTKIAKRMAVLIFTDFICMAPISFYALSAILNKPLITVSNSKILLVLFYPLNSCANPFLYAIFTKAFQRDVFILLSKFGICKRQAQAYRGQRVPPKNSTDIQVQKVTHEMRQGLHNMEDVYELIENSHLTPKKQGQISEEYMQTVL

Turning to `CC1=C(C)C(=O)C(CCCCC#CCCCC#CCO)=C(C)C1=O`, the Potency result in assay [1], in assay [2], in [8], in assay [9], in [10] and in assay [13] was “inactive” in each case. Also, the Potency result in assay [14], in assay [15] and in assay [16] was “inactive” in each case. The call in assay [3] was inactive. In addition, the Potency in assay [4] is 49200 nM (active); in assay [5], 13300 nM (active); in assay [7], 674 nM (active); in assay [11] it was 601 nM (active); in assay [12] it was 674 nM (active). Also, the activity change, positive = activation in assay [6] is -50.9% [at 42.5 µM].

For the molecule `CC(C)(C(=O)O)c1ccc(C(O)CCCN2CCC(C(O)(c3ccccc3)c3ccccc3)CC2)cc1` (stereo unspecified), the Potency entry in assay [1], in assay [2], in [17], in assay [4], in [7] and in [8] was “inactive” each time. Further, the Potency entry in assay [9], in [10], in [11], in [13], in assay [14] and in assay [20] was “inactive” throughout. The Potency entry in assay [15] and in assay [16] was “inactive” each time. In addition, the molecule was called inactive in assay [18] and in assay [19]. Moreover, the max response in assay [12] was 1.75%.

Turning to `CCc1c(C)[nH]c2c1C(=O)C(CN1CCOCC1)CC2` (stereo unspecified), the Potency result in assay [1], in assay [2], in assay [17], in [7], in assay [9] and in assay [11] was “inactive” throughout. Also, the Potency entry in [13], in [14], in [20], in [15] and in [16] was “inactive” throughout. Moreover, the result in [18] and in [19] was inactive. Also, the max response in assay [12] is 2.91%.

Regarding `C[C@H](N)C(=O)N[C@@H](C)C(=O)NC1[C@H]2CN(c3nc4c(cc3F)c(=O)c(C(=O)O)cn4-c3ccc(F)cc3F)C[C@@H]12` (stereo partly specified), the Potency result in assay [1], in assay [2], in [17], in [4], in assay [5] and in [7] was “inactive” throughout. Also, the Potency result in assay [8], in assay [10], in assay [11], in assay [13], in assay [14] and in assay [20] was “inactive” in each case. In addition, the Potency entry in assay [15] and in [16] was “inactive” in each case. For the same molecule, the result in assay [18] and in assay [19] was inactive. Further, the max response in assay [12] is 0.749%.

In the case of `CCN(CC)CC(=O)OCC(=O)[C@@]1(O)CC[C@H]2[C@@H]3CCC4=CC(=O)CC[C@]4(C)[C@H]3[C@@H](O)C[C@@]21C`, the Potency result in [1], in assay [2], in assay [17], in assay [4], in assay [7] and in [8] was “inactive” in each case. Also, the Potency result in assay [9], in assay [10], in assay [11], in assay [13], in assay [14] and in assay [20] was “inactive” each time. Further, the Potency result in assay [15] and in [16] was “inactive” each time. The result in assay [18] and in assay [19] was inactive. The max response in [12] was -1.53%.

As to `CCCN(C1CCN(C(=O)C2CCNCC2)CC1)[C@@H]1CCc2ccc(OC)cc2C1`, the Potency entry in assay [1], in assay [2], in assay [17], in assay [4], in assay [5] and in assay [8] was “inactive” each time. For the same molecule, the Potency result in assay [20] was “inactive”. Further, in assay [6], the activity change, positive = activation is -8.07%. For the same molecule, the call in [19] was inactive.

Regarding `CCCCCCCCOCCCN`, the Potency entry in assay [1], in assay [2], in [17], in [7], in assay [9] and in assay [10] was “inactive” in each case. The Potency entry in [11], in assay [13], in [14], in [20], in assay [15] and in assay [16] was “inactive” throughout. Moreover, the molecule was called inactive in [3] and in assay [19]. Also, the max response in assay [12] is 2.92%.

Turning to `O=[N+]([O-])c1cccc(I)c1`, the Potency result in assay [1], in [2], in assay [4], in assay [7], in assay [8] and in assay [9] was “inactive” throughout. For the same molecule, the Potency entry in assay [11], in assay [13], in assay [14], in assay [20], in assay [15] and in assay [16] was “inactive” each time. The molecule was called inactive in assay [3], in assay [18] and in assay [19]. Further, the max response in assay [12] was 0.342%.
